About 83,000 compounds went through this panel and 20% of them were active in at least one assay; those are over-represented in the sample as a whole.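 Plates (96-well) were seeded with cells, treated with compound at one concentration, and incubated for 48 hours before percent growth was determined.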 Unmarked numbers belong to inactive results. Activity calls are given as the source filed them. How the source made its calls: active means growth percent below 10; inactive means the rest.

Some test systems named below: NCI-H23 lung; NCI-H226 lung; NCI-H322M lung; HOP-62 NSCLC; NCI-H460 lung; HOP-92 NSCLC; NCI-H522 lung; A549/ATCC NSCLC; 786-0 renal; COLO 205 colon.
What all share (experiment): NCI-60 one-dose screen, 48 h (100 = growth as untreated, 0 = no growth, -100 = all killed)
What all share (settings): 10 µM unless noted

On to `CC(CCc1ccc(Cl)c(Cl)c1)NCc1ccc(C(C)(C)C)cc1` (stereo not given), for which the growth in the assay with NCI-H23 lung is 91.9%; in the assay with NCI-H226 lung, 83.9%; in the assay with NCI-H322M lung, 97.8%; with HOP-62 NSCLC it was 85.9%; in the assay with NCI-H460 lung, 90.6%; in the assay on HOP-92 NSCLC, 59.5%. Further, the growth in the assay on NCI-H522 lung is 82.7%; in the assay with A549/ATCC NSCLC, 60.8%; in the assay on 786-0 renal, 70.8%; in the assay with COLO 205 colon, -38.2% (active).
In the case of `O=C(/C=C/c1c(Cl)nc2sccn12)c1ccc(F)c(F)c1`, the growth is 67% with NCI-H23 lung; 73.2% with NCI-H226 lung; 93.1% with NCI-H322M lung; 79.8% with HOP-62 NSCLC; 79.5% with NCI-H460 lung; 50.6% in the assay with HOP-92 NSCLC. Also, the growth is 66.5% in the assay on NCI-H522 lung, 80.3% in the assay on A549/ATCC NSCLC, 84.7% in the assay with 786-0 renal and 93% in the assay with COLO 205 colon.
On to `COc1ccc(C2CC(c3cccc(OC)c3)=NN2C(=O)c2cc(OC)c(OC)c(OC)c2)cc1` (stereo not given), for which the growth is 30.6% in the assay with NCI-H23 lung; 79.9% with NCI-H226 lung; 45.1% in the assay on NCI-H322M lung; 39.9% in the assay with HOP-62 NSCLC; 11.4% in the assay on NCI-H460 lung; 35.9% in the assay with HOP-92 NSCLC. For the same compound, the growth in the assay with NCI-H522 lung was 2.3% (active); in the assay on A549/ATCC NSCLC, 32.5%; in the assay on 786-0 renal, 21.6%; with COLO 205 colon it was -1.64% (active).
`c1ccc(-c2nc([P+](c3ccccc3)(c3ccccc3)c3ccccc3)c(N3CCOCC3)o2)cc1`: the growth in the assay with NCI-H23 lung was 2.61% (active); with NCI-H226 lung it was 34.7%; in the assay with NCI-H322M lung, 21%; with HOP-62 NSCLC, -2.79% (active); in the assay with NCI-H460 lung, 10.1%; in the assay on HOP-92 NSCLC, -21.4% (active). Moreover, the growth in the assay on NCI-H522 lung is -3.16% (active); in the assay with A549/ATCC NSCLC, 15.4%; in the assay on 786-0 renal, 27.3%; in the assay on COLO 205 colon, -64.5% (active).
On to `CCCCCCCCCCCC(c1ccccc1)[N+](C)(C)C` (stereo not given), for which the growth in the assay with NCI-H23 lung is 15.7%; in the assay on NCI-H226 lung, 21%; with NCI-H322M lung, 57.3%; with HOP-62 NSCLC it was 16.9%; in the assay on NCI-H460 lung, 16.4%; with HOP-92 NSCLC it was -16.5% (active). Further, the growth in the assay with NCI-H522 lung is 5.04% (active); with A549/ATCC NSCLC, 28.2%; with 786-0 renal, 20.5%; with COLO 205 colon, -74.7% (active).
For the compound `CCOC(=O)/C=C/c1cc2cc(-c3csc4ccccc34)ccc2[nH]1`, the growth in the assay with NCI-H23 lung is 60.6%; with NCI-H226 lung, 103%; in the assay on NCI-H322M lung, 115%; in the assay with HOP-62 NSCLC it was 76.7%; in the assay on NCI-H460 lung, 83.8%; with HOP-92 NSCLC, 99.7%. Moreover, the growth is 40% with NCI-H522 lung, 55.5% in the assay on A549/ATCC NSCLC, 82.4% in the assay on 786-0 renal and 93.4% in the assay with COLO 205 colon.
On to `O=C1c2cccc(NCCN=Cc3cc([N+](=O)[O-])ccc3O)c2C(=O)c2c(NCCN=Cc3cc([N+](=O)[O-])ccc3O)cccc21`, for which the growth in the assay on NCI-H23 lung is 75%; with NCI-H226 lung, 77%; with NCI-H322M lung, 77%; in the assay on HOP-62 NSCLC, 55.4%; in the assay on NCI-H460 lung, 53.4%; with HOP-92 NSCLC, 62.4%. Further, the growth in the assay with NCI-H522 lung is 45%; in the assay with A549/ATCC NSCLC, 84.6%; in the assay with 786-0 renal, 82.6%; in the assay with COLO 205 colon, 55.9%.
For `COc1ccc2[nH]c(O)c(/C=c3/cc4c(c(-c5ccc(F)c(OC)c5)n3)=Nc3ccccc3-4)c2c1`, the growth with NCI-H23 lung is 61.1%; in the assay with NCI-H226 lung, 90.7%; with NCI-H322M lung it was 89.1%; in the assay on HOP-62 NSCLC it was 88.6%; in the assay with NCI-H460 lung, -21.9% (active); with HOP-92 NSCLC it was 57.5%. The growth in the assay with NCI-H522 lung is 67%; with A549/ATCC NSCLC, 52.8%; in the assay with 786-0 renal it was -59% (active); with COLO 205 colon, 84.8%.
As for `CN(C)CCNc1nc2ccccc2c2c1c1c(n2Cc2ccccc2)-c2ccccc2C1=O`, the growth is -74.8% (active) with NCI-H23 lung; -57.1% (active) in the assay with NCI-H226 lung; -79.5% (active) with NCI-H322M lung; -90.4% (active) in the assay with HOP-62 NSCLC; -98.6% (active) in the assay on NCI-H460 lung; -78.7% (active) in the assay on HOP-92 NSCLC. The growth with NCI-H522 lung is -69.2% (active); with A549/ATCC NSCLC it was -73% (active); in the assay with 786-0 renal, -89.6% (active); with COLO 205 colon, -76.9% (active).
Consider `O=C(Nc1cccc2c(O)c(N=Nc3ccc(S(=O)(=O)Nc4nccs4)cc3)cc(N=Nc3ccc(S(=O)(=O)Nc4nccs4)cc3)c12)C(Cl)Cl`, for which the growth was 103% with NCI-H23 lung; 98.8% in the assay on NCI-H226 lung; 89.7% with NCI-H322M lung; 96.8% in the assay with HOP-62 NSCLC; 73.4% in the assay with NCI-H460 lung; 24.7% with HOP-92 NSCLC. Further, the growth was -42.5% (active) in the assay with NCI-H522 lung, 92.2% in the assay with A549/ATCC NSCLC, 103% in the assay on 786-0 renal and 99% with COLO 205 colon.
As for `O=C1CCC2=C3C4CCCCC4C(=O)C4CCCC(OC2C1)C34` (stereo not given), the growth was -12.9% (active) with NCI-H23 lung; 92.6% in the assay with NCI-H226 lung; 18% with NCI-H322M lung; 34.5% in the assay with HOP-62 NSCLC; -18.6% (active) in the assay with NCI-H460 lung; -2.29% (active) in the assay with HOP-92 NSCLC. Further, the growth was -32.4% (active) in the assay on NCI-H522 lung, 48.9% in the assay with A549/ATCC NSCLC, -9.63% (active) in the assay on 786-0 renal and 75.3% in the assay on COLO 205 colon.
`NC1=NCc2nc3ccccc3c(=O)n2C1`: the growth with NCI-H23 lung is 96.6%; in the assay with NCI-H226 lung, 94.9%; with NCI-H322M lung it was 110%; with HOP-62 NSCLC, 98.4%; with NCI-H460 lung, 111%; in the assay with HOP-92 NSCLC, 67.5%. Besides, the growth in the assay on NCI-H522 lung was 91.6%; in the assay on A549/ATCC NSCLC, 93.9%; in the assay with 786-0 renal, 97.6%; in the assay with COLO 205 colon, 124%.
On to `CNS(=O)(=O)c1n[nH]nc1-c1cc(C(C)(C)C)c(O)c(C(C)(C)C)c1`, for which the growth in the assay with NCI-H23 lung was 105%; in the assay with NCI-H226 lung, 104%; in the assay on NCI-H322M lung, 102%; in the assay on HOP-62 NSCLC, 84.7%; in the assay on NCI-H460 lung it was 109%; in the assay with HOP-92 NSCLC, 80.2%. Besides, the growth was 80.2% in the assay on NCI-H522 lung, 89.5% with A549/ATCC NSCLC, 91.2% in the assay on 786-0 renal and 103% with COLO 205 colon.

For the origin of these results see PubChem BioAssay (NCI).
